Assay outcomes from PubChem BioAssay.
Rows were chosen to be rich in hits. Some 12% of all compounds tested hit in one or more screens of this group.
G9a inh = blocks human histone lysine methyltransferase G9a | Potency, µM (series often up to 102 µM), for the others: top-dose activity, negative = inhibition, hits mostly inhibitors | G9a H3K9 monomethylation, AlphaScreen, 2 h | AID 504332 | 350,000 tested, 8.8% active | Q96KQ7; also: % is scaled to controls: 0 for no effect and ±100 for the full control effect; nearly all actives have a fitted effect of over 75% in size
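Chemiluminescent proximity detection of H3K9 monomethylation, read after 10 min bead incubation in the dark. Reaction: 20 nM G9a, 500 nM biotin-H3K9 peptide, 20 uM SAM cofactor, 2 h, room temperature, following 15 min enzyme-compound preincubation.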
L3MBTL1 block = inhibitors of human L3MBTL1; AlphaScreen L3MBTL1–H3K9me1 peptide binding; Q9Y468; Potency, µM (top dose mostly 57.1 µM), for inactives: at the top dose activity, negative = inhibition, usual class: inhibitors; 230,000 tested, 0.66% active; also: % is scaled to controls: 0 for no effect and ±100 for the full control effect; nearly all actives have a fitted effect of over 60% in size
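Displacement of a biotinylated histone H3(1-15) peptide monomethylated at Lys9 (75 nM) from L3MBTL1 (50 nM) was measured by AlphaScreen after a 30 min room-temperature compound incubation; cefsulodin titration served as intraplate control.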
BAZ2B block = blocks human BAZ2B. AlphaScreen BAZ2B-H3K14Ac peptide displacement. Q9UIF8. Potency, µM (titrated, usually from 114 µM), without a hit: at the highest dose activity change, negative = inhibition, actives largely listed as inhibitors. 360,000 tested, 4.4% active. AID 504333; also: % is scaled to controls: 0 for no effect and ±100 for the full control effect; nearly all actives have a fitted effect of over 60% in size
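Inhibition is scored as reduced AlphaScreen emission. The BAZ2B/b-H3(5-23)K14Ac complex (50 nM each) in PBS pH 7.4, 0.01% Tween-20 meets compound (up to 110 uM) for 30 min at RT before bead addition.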
Sfp PPTase inh = inhibitors of Bacillus subtilis Sfp phosphopantetheinyl transferase; Potency, µM, for the others: largest response in the series, negative = inhibition, actives largely listed as inhibitors; Biochemical Sfp PPTase activity, qHTS; 310,000 tested, 3.5% active;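 also: the enzyme is Sfp with the accession as filed and its product quenches rhodamine fluorescence; 0% = enzyme reaction without inhibitor and -100% = no enzyme wells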
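Reaction rates are the 30-min fluorescence difference (ex 525, em 598 nm) in wells containing 15 nM Sfp, 5 uM rhodamine-CoA and 12.5 uM BHQ-2-YbbR at pH 7.6 with 10 mM MgCl2.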
HP1b chromo inh = blocks HP1-beta chromodomain binding to methylated histone tails | P83916 | AID 540317 | 390,000 tested, 0.56% active | AlphaScreen HP1-beta / biotin-H3K9me3 peptide binding | Potency, µM (doses to about 114 µM), for inactives: at the highest dose activity change, negative = inhibition, actives largely listed as inhibitors; also: nearly all actives have a fitted effect of over 70% in size
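Compound inhibition of the preformed complex between 50 nM HP1-beta and 50 nM biotinylated H3K9me3 peptide was read by AlphaScreen. Buffer was PBS pH 7.4 with 0.01% Tween-20. Incubations ran 30 min at room temperature, with 10 ug/mL donor/acceptor beads.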
JMJD2A Tudor = blocks the human JMJD2A Tudor domain. O75164. AlphaScreen JMJD2A-Tudor / H3K4me3 peptide binding. Potency, µM (series often up to 114 µM), without a hit: at the highest dose activity change, negative = inhibition, usual class: inhibitors. 390,000 tested, 4.4% active; also: % is scaled to controls: 0 for no effect and ±100 for the full control effect; nearly all actives have a fitted effect of over 50% in size
Target sequence (O75164 whole entry, looked up, the tested form may be a part): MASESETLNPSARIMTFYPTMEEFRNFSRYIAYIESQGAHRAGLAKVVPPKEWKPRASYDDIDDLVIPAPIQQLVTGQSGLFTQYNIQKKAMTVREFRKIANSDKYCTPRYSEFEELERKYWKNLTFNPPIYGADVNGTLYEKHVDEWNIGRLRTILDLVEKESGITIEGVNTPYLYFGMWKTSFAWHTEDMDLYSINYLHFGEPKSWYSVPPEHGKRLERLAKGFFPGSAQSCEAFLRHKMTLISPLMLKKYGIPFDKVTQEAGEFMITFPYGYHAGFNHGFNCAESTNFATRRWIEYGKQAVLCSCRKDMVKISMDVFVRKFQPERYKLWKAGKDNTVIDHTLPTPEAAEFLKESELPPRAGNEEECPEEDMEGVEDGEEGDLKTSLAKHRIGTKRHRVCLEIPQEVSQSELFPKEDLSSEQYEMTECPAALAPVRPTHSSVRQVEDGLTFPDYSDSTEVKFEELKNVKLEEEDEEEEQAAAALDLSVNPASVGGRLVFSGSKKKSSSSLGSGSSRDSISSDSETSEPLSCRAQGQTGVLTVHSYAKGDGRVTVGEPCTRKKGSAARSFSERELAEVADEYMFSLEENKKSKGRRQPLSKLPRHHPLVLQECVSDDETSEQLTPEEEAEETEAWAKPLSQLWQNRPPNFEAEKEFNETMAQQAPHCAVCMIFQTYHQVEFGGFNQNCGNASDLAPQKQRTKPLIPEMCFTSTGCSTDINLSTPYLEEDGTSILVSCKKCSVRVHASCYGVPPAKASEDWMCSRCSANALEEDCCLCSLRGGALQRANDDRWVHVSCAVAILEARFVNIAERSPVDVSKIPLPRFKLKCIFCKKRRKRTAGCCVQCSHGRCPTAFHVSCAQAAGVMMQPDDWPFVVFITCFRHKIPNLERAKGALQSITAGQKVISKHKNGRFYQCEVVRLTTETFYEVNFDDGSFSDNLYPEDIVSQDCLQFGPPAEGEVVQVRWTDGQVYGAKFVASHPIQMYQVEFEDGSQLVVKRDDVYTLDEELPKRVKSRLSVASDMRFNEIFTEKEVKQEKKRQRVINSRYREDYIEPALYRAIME
* hit, by the source's call; ! = not active in a repeat; [ ] = another dose, or the depositor's remark. Calls follow the shape of the dose curve; as a rule, active = well fitted curve in the direction sought with a large enough effect; inconclusive = small, poorly fitted or top-dose-only effect, or another doubt; inactive = no such curve, though single readings can be large; an effect the other way counts as inactive or inconclusive. Potency is read from the fitted curve at half-maximal effect.

Brc1ccc(N/N=C(/N=Nc2nn[nH]n2)c2ccccc2)cc1 was read as G9a inh 11µM*, L3MBTL1 block inconclusive, BAZ2B block 11µM*, Sfp PPTase inh -96%, HP1b chromo inh 13µM* and JMJD2A Tudor 13µM*.
CCNCCNC(=O)c1c(O)c2ccccc2n(CC)c1=O was read as G9a inh 11µM*, L3MBTL1 block -1%, BAZ2B block -6%, Sfp PPTase inh 6%, HP1b chromo inh 19% and JMJD2A Tudor -25%.
`CCCC(=O)NC(=S)Nc1cccc(-c2nc3ncccc3o2)c1` gave G9a inh 22µM*, L3MBTL1 block 0%, BAZ2B block -34%, Sfp PPTase inh -5%, HP1b chromo inh 42% and JMJD2A Tudor -3%.
`N#C/C(=C1/SCC(c2ccccc2Cl)S1)n1ccnc1` (stereo not drawn) gave G9a inh -5%[59 µM] and Sfp PPTase inh 6%.
COCCOC(=O)C1=C(C)OC(N)=C(C#N)C1c1cc2cccc(C)c2nc1Cl (stereo not drawn) was read as L3MBTL1 block 17%, BAZ2B block 50µM*, Sfp PPTase inh inconclusive, HP1b chromo inh 9% and JMJD2A Tudor -23%.
Screening CC(C)CNC(=O)CSc1nnc2ccccn12 returned G9a inh 45µM*, BAZ2B block -7%, Sfp PPTase inh 18%, HP1b chromo inh 45% and JMJD2A Tudor -3%.
For CCC(C)NCCOCCOc1ccc(Br)cc1 (stereo not drawn) the results were G9a inh inconclusive, BAZ2B block 79µM*, Sfp PPTase inh inconclusive, HP1b chromo inh inconclusive and JMJD2A Tudor 11µM*.
`CCOc1ccc(NC(=O)Cn2c(=O)n(-c3ccccc3)c(=O)c3ccc(C(=O)NCc4ccc5c(c4)OCO5)cc32)cc1` gave G9a inh 9%[59 µM], HP1b chromo inh 19% and JMJD2A Tudor -13%.
CCOc1ncccc1C(=O)Nc1ccc(OC)c(S(=O)(=O)N2CCCCC2)c1 was read as G9a inh 6%, L3MBTL1 block -3%, BAZ2B block 0%, Sfp PPTase inh 8%, HP1b chromo inh 36% and JMJD2A Tudor 4%.
Screening Cc1cc(C)cc(S(=O)(=O)N2CCN(c3nc(-c4cccs4)nc4ccccc34)CC2)c1 returned HP1b chromo inh 19% and JMJD2A Tudor -20%.
`O=C(Nc1cccs1)Nc1c(F)c(F)cc(F)c1F` gave G9a inh -8%[59 µM], L3MBTL1 block -7%, BAZ2B block -4%, Sfp PPTase inh 45µM*, HP1b chromo inh 36% and JMJD2A Tudor -3%.
Screening O=C(O)CCCCCCCCc1cn(CCc2c[nH]c3ccccc23)nn1 returned G9a inh 28µM*, L3MBTL1 block -2%, BAZ2B block -38%, Sfp PPTase inh -16%, HP1b chromo inh 14% and JMJD2A Tudor -28%.
Screening O=C(Cn1cc(C(F)(F)F)ccc1=O)Nc1ccc(N2CCOCC2)cc1 returned G9a inh 6%, L3MBTL1 block 9%, BAZ2B block -10%, Sfp PPTase inh -18%, HP1b chromo inh 17% and JMJD2A Tudor 5%.
Screening CCCCN(Cc1ccc(C(=O)N[C@H](C(=O)O)C(C)C)cc1)C(=O)C(c1ccccc1)c1ccccc1 returned HP1b chromo inh -21% and JMJD2A Tudor 89µM*.
`CC(OC(=O)c1ccc2c(c1)NC(=O)CS2)C(=O)c1ccc(F)cc1` (stereo not drawn) gave L3MBTL1 block -1%, HP1b chromo inh 5%[57 µM] and JMJD2A Tudor -14%.
Screening O=C(CSc1ncc2c(n1)-c1ccc(Cl)cc1N(Cc1ccccc1)S2(=O)=O)Nc1ccccc1C(F)(F)F returned G9a inh -12%[59 µM], BAZ2B block -10%, HP1b chromo inh 13% and JMJD2A Tudor -10%.
Screening CCn1c(SCC(=O)Nc2oc(-c3ccccc3)c(-c3ccccc3)c2C#N)nnc1-c1ccco1 returned G9a inh inconclusive, L3MBTL1 block -16%, BAZ2B block -36%, Sfp PPTase inh 10%, HP1b chromo inh -12% and JMJD2A Tudor inconclusive.
O=C(Nc1cc([N+](=O)[O-])ccc1N1CCOCC1)c1cccs1 was read as G9a inh 10%, BAZ2B block -2%, Sfp PPTase inh 4%, HP1b chromo inh 30% and JMJD2A Tudor -24%.
Screening Oc1ccc(-c2nc(-c3ccc(F)cc3)c(-c3ccncc3)[nH]2)cc1 returned G9a inh 13µM*!, L3MBTL1 block -14%, BAZ2B block inconclusive, Sfp PPTase inh -25%, HP1b chromo inh 10% and JMJD2A Tudor inconclusive.
COc1ccc(-c2cn3ccccc3n2)cc1OC was read as G9a inh -30%[59 µM], L3MBTL1 block -5%, BAZ2B block inconclusive, Sfp PPTase inh 89µM*, HP1b chromo inh 46% and JMJD2A Tudor -8%.
CCc1cc(=S)n2c([nH]c3ccccc32)c1C#N was read as G9a inh 4µM*, BAZ2B block 79µM*, Sfp PPTase inh 45µM*, HP1b chromo inh 40µM* and JMJD2A Tudor 20µM*.
`COc1ccc2cc(C(=O)NCc3ccc4c(c3)CCN4C(=O)c3ccccc3)[nH]c2c1` gave G9a inh -4%[59 µM], BAZ2B block -16%, HP1b chromo inh 17% and JMJD2A Tudor -16%.
CCOC(=O)c1nnn(-c2ccccc2C#N)c1C was read as G9a inh -9%[12.7 µM], L3MBTL1 block 8%, BAZ2B block -12%, Sfp PPTase inh 3%, HP1b chromo inh 39% and JMJD2A Tudor 21%.
